Test results published in PubChem BioAssay (NCATS).
Records with an inconclusive call do not appear. Active and inactive are the calls of the source. The call rests on the fitted dose curve; in most records, active means well fitted curve in the direction sought with a large enough effect; inconclusive means small, poorly fitted or top-dose-only effect, or another doubt; inactive means no such curve, though single readings can be large; an effect the other way counts as inactive or inconclusive.

Legend:
[1] = test system: Zika virus NS2B-NS3 protease (linked construct); assay: Primary screen NINDS Rhodamine qHTS for Zika virus inhibitors (AID 1347160); further: nearly all actives have a fitted effect of over 55% in size; further: potency means the concentration at half of the fitted maximal effect; on activity change, negative = inhibition: on the % scale 0 is the no-effect control and ±100 the full control effect
Summary of the method: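 Percent inhibition, normalized to uninhibited and enzyme-free controls, is fitted to a 4-parameter Hill equation. Fluorescence change comes from a 15-min cleavage of 1.5 microM bis-peptide Rhodamine110 substrate by 25 nM linked NS2B-NS3 at room temperature.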

[2] = OV-KATE Cancer Cell Toxicity qHTS against the NCATS CANVASS Library (AID 1347345); further: on the % scale 0 is the no-effect control and ±100 the full control effect
Summary of the method: (§1)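 Viability was assessed by adding CellTiter-Glo reagent to treated cultures and reading luminescence after 15min at room temperature. Treatment lasted 72 h at 37 degrees C/5% CO2, using an 11-point series on 1000 cells/well.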

[3] = HPAF-II Cancer Cell Toxicity qHTS against the NCATS CANVASS Library (AID 1347346); further: series mostly up to about 38 µM; on the % scale 0 is the no-effect control and ±100 the full control effect; nearly all actives have a fitted effect of over 55% in size
Summary of the method: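 HPAF-II cells at 1000 cells/well were treated with an 11-point concentration series for 72 hours at 37 degrees C. Viability read by CellTiter-Glo luminescence.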

[4] = UWB1.289 Cancer Cell Toxicity qHTS against the NCATS CANVASS Library (AID 1347347); further: nearly all actives have a fitted effect of over 60% in size; on activity change, negative = cytotoxicity: series mostly up to about 38 µM; on the % scale 0 is the no-effect control and ±100 the full control effect
Summary of the method: as §1

[5] = OV-SAHO Cancer Cell Toxicity qHTS against the NCATS CANVASS Library (AID 1347348); further: series mostly up to about 38 µM; on the % scale 0 is the no-effect control and ±100 the full control effect; nearly all actives have a fitted effect of over 55% in size
Summary of the method: as §1

[6] = Panc-1005 Cancer Cell Toxicity qHTS against the NCATS CANVASS Library (AID 1347349); further: series mostly up to about 38 µM; on the % scale 0 is the no-effect control and ±100 the full control effect; nearly all actives have a fitted effect of over 60% in size
Summary of the method: as §1

[7] = SW1088 Cancer Cell Toxicity qHTS against the NCATS CANVASS Library (AID 1347350); further: nearly all actives have a fitted effect of over 75% in size
Summary of the method: as §1

[8] = COV-362 Cancer Cell Toxicity qHTS against the NCATS CANVASS Library (AID 1347352); further: series mostly up to about 38 µM; on the % scale 0 is the no-effect control and ±100 the full control effect
Summary of the method: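 Cells at 1000/well were given compound 4 h after plating in an 11-point series. Viability was read by CellTiter-Glo luminescence after 72 h at 37 degrees C.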

[9] = HEK293 18hr Apoptosis Induction qHTS against the NCATS CANVASS Library (AID 1347357); further: 0% is about no effect
Summary of the method: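 Luminescent caspase-3/7 signal is measured in HEK293 cells exposed for 18 hours to an 11-point concentration series; doxorubicin serves as the plate control.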

[10] = HEK293 24hr Apoptosis Induction qHTS against the NCATS CANVASS Library (AID 1347359); further: 0% is about no effect
Summary of the method: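 Caspase-3/7 activation measured as luminescence from the DEVD-based Caspase-Glo reagent, 15 min at room temperature, following 24-hour compound treatment of HEK293 cells.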

[11] = KB-3-1 Cancer Cell Toxicity qHTS against the NCATS CANVASS Library (AID 1347366); further: nearly all actives have a fitted effect of over 75% in size
Summary of the method: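 Seed KB-3-1 cells at 500/well in DMEM with 10% FBS, add compounds, incubate 72 hr at 37C and 5% CO2, then add CellTiter-Glo and read luminescence after 10 minutes.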

[12] = qHTS for ATAD5 Agonist screened against the NCATS CANVASS Library (AID 1347367);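 further: luciferase reporter driven by ATAD5 which rises upon DNA damage; 0% is about no effect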
Summary of the method: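 Step one plated reporter cells and let them acclimate 5hr. Step two pinned compounds with MMS as positive and 0.46% DMSO as negative control. After 16hr incubation, fluorescence viability then luminescence were read.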

[13] = MCF7 Cancer Cell Toxicity qHTS against the NCATS CANVASS Library (AID 1347369)
Summary of the method: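 Cytotoxicity is measured by ATP content: MCF7 cells at 500 per well receive an 11-point compound series and, after 72 hr at 37C, are lysed with CellTiterGlo for luminescence.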

[14] = J3T Cancer Cell Toxicity qHTS against the NCATS CANVASS Library (AID 1347371)
Summary of the method: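 J3T dog glioma cells, 500 per well, treated 72 h at 37C with compounds (11-point qHTS); viability from ATP content by CellTiterGlo luminescence; bortezomib titration as control.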

[15] = molecular target: Nuclear receptor subfamily 1 group I member 3 (Homo sapiens) (UniProt Q14994); assay: qHTS for Constitutive Androstane Receptor (CAR) Agonist screened against the NCATS CANVASS Library (AID 1347373);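 further: every well also contained 1.5 µM PK11195 alongside the test compound; 0% is about no effect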
Summary of the method: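 HepG2 cells stably carrying hCAR and a CYP2B6-2.2kb luciferase reporter, treated 24hr at 37C with compounds plus 1.5uM PK11195; activation by ONE-Glo luminescence, viability by CellTiter-Fluor.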

[16] = 10-beta competent E. coli microbial cell viability qHTS against the NCATS CANVASS Library (AID 1347376); further: series mostly up to about 46 µM; 0% is about no effect
Summary of the method: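 10-beta competent E. coli (0.2 OD) were exposed overnight at 37C to compounds in an 11-point series. Viability was read as ATP-dependent BacTiter-Glo luminescence after 20 min at room temperature.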

[17] = qHTS for Inflammasome Signaling Inhibitors: IL-1-beta AlphaLISA screen against the NCATS CANVASS Library (AID 1347379);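 further: human THP-1 cells primed with LPS then triggered with ATP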;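 on activity change, negative = inhibition: secreted IL-1B measured as AlphaLISA emission at 615 nm; on the % scale 0 is the no-effect control and ±100 the full control effect; lower signal means less IL-1B release which is the wanted effect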
Summary of the method: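 THP-1 cells pretreated 1 hr with compound (up to 57.5 uM final), then stimulated with LPS (250 ng/mL final) and ATP (1.25 mM final). Secreted IL-1B measured by AlphaLISA after 16 hr; glyburide as positive control.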

[18] = Inflammasome Signaling qHTS Counterscreen: IL-1-beta AlphaLISA counterscreen against the NCATS CANVASS Library (AID 1347381);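 further: cell-free check with purified IL-1β in medium and no THP-1 cells; series mostly up to about 57 µM; 0% is about no effect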
Summary of the method: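 Cell-free interference check: compounds added to medium spiked with 4 pg purified IL-1β. Anti-IL-1β acceptor beads (6 ug/mL) with 0.6 nM biotinylated antibody added for 1 h at RT, then streptavidin donor beads (24 ug/mL) for 30 min in the dark. AlphaLISA read at 680/615 nm.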

[19] = Vero-766 cells viability qHTS against the NCATS CANVASS Library: Counterscreen for Zika virus inhibition assay (AID 1347394); further: series mostly up to about 46 µM; on the % scale 0 is the no-effect control and ±100 the full control effect; nearly all actives have a fitted effect of over 60% in size
Summary of the method: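 This cytotoxicity counterscreen uses African green monkey Vero 766 cells in the absence of Zika virus. Compounds are incubated with cells for 72 h, and ATP-based luminescence reports viability.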

[20] = Viability qHTS for inhibitors of the SERCaMP assay screened against the NCATS CANVASS Library (AID 1347400); further: series mostly up to about 92 µM; on the % scale 0 is the no-effect control and ±100 the full control effect; nearly all actives have a fitted effect of over 70% in size
Summary of the method: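 SH-SY5Y-GLuc SERCaMP MJH297-derived cells, 1000/well, plated 4 h, then exposed to compounds in an 11-point qHTS series for 48 h at 37C. Viability read as CellTiter-Glo luminescence.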

Nuclear receptor subfamily 1 group I member 3 (Homo sapiens), sequence (Q14994 whole entry, looked up): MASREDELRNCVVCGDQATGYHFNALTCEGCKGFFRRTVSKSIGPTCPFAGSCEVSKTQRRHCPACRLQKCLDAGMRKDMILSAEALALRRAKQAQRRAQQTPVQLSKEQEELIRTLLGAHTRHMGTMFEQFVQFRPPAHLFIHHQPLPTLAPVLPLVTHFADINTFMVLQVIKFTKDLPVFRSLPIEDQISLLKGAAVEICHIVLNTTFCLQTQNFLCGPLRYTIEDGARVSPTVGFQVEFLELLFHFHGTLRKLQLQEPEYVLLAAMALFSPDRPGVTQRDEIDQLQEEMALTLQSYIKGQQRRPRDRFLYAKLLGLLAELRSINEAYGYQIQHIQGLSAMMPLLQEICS

O=C(O)[C@@]12CO[C@@]3(O)C4CCN(CC[C@H]31)[C@H]4c1c2[nH]c2ccccc12
inactive: Potency [1] | Potency [2] | Potency [3] | Potency [4] | Potency [5] | Potency [6] | Potency [7] | Potency [8] | Potency [9] | Potency [10] | Potency [11] | Potency [12] | Potency [13] | Potency [14] | outcome [15] | outcome [16] | Potency [17] | outcome [18] | Potency [19] | Potency [20]

O=C(O)Cc1c[nH]c2ccccc12
inactive: Potency [1] | Potency [2] | Potency [3] | Potency [4] | Potency [5] | Potency [6] | Potency [7] | Potency [8] | Potency [9] | Potency [10] | Potency [11] | Potency [12] | Potency [13] | Potency [14] | outcome [15] | outcome [16] | Potency [17] | outcome [18] | Potency [19] | Potency [20]

COc1ccc2oc3c(OC)c(OC)c(OC)c(OC)c3c(=O)c2c1
inactive: Potency [1] | activity change, negative = cytotoxicity [2] -4.56% [at 7.64 µM] | activity change, negative = cytotoxicity [3] -3.19% [at 7.64 µM] | activity change, negative = cytotoxicity [4] -4.07% [at 7.64 µM] | activity change, negative = cytotoxicity [5] -19.6% [at 7.64 µM] | activity change, negative = cytotoxicity [6] -8.03% [at 7.64 µM] | activity change, negative = cytotoxicity [7] 3.04% [at 7.64 µM] | activity change, negative = cytotoxicity [8] -3.36% [at 7.64 µM] | caspase activation [9] 2.9% [at 9.19 µM] | activation [10] -1% [at 9.19 µM] | activity change, negative = cytotoxicity [11] -8.69% [at 9.19 µM] | activation [12] 0.941% [at 9.19 µM] | activity change, negative = cytotoxicity [13] 0.434% [at 9.17 µM] | activity change, negative = cytotoxicity [14] -8.53% [at 9.19 µM] | activation [15] 7.45% [at 9.19 µM] | activity change, negative = cytotoxic [16] -7.99% [at 9.19 µM] | outcome [17] inactive [at 11.5 µM] | activity change, negative = inhibition [18] 10.5% [at 11.5 µM] | activity change, negative = cytotoxic [19] -1.29% [at 9.19 µM] | activity change, negative = cytotoxicity [20] -11.8% [at 18.4 µM]

C[C@@H]1C(=O)[C@]23CC[C@H]1C[C@]21O[C@H]2C(C)(C)C=CC(=O)[C@@]23COC1=O
active: Potency [1] 62.1 µM
inactive: Potency [2] | Potency [3] | Potency [4] | Potency [5] | Potency [6] | Potency [7] | Potency [8] | Potency [9] | Potency [10] | Potency [11] | Potency [12] | Potency [13] | Potency [14] | outcome [16] | Potency [17] | outcome [18] | Potency [19] | Potency [20]

C[C@@H](CCC[C@]1(C)C(=O)C=C[C@]23C[C@H]4C[C@H](O[C@@]4(C)C2)C31)C(=O)N[C@@H](CO)C(=O)O (some centres undefined)
inactive: Potency [1] | Potency [2] | Potency [3] | Potency [4] | Potency [5] | Potency [6] | Potency [7] | Potency [8] | Potency [9] | Potency [10] | Potency [11] | Potency [12] | Potency [13] | Potency [14] | outcome [15] | outcome [16] | Potency [17] | outcome [18] | Potency [19] | Potency [20]
